Screen size: about 340,000 compounds; about 1,000 (0.29%) were called active. Cut-off read from the data, not from the text of the source: inconclusive = inhibition above about 29% without an active follow-up result; inactive = below that. The list is a sample of the results. Measured potencies and affinities stand elsewhere.
Target: Genome polyprotein (Dengue virus type 2 (strain 16681-PDK53)) (UniProt P29991)
Assay: flavivirus cap methylation enzyme inhibition – biochemical, confirmation dose response, primary screen (AID 588689)
Settings: Dengue-2 NS5 methyltransferase capping enzyme assay, at 25 µM, stronger effect = higher value
[1] = measured here: pilot screen replicate inhibition

Sequence of Genome polyprotein (Dengue virus type 2 (strain 16681-PDK53)) (P29991 whole entry, looked up): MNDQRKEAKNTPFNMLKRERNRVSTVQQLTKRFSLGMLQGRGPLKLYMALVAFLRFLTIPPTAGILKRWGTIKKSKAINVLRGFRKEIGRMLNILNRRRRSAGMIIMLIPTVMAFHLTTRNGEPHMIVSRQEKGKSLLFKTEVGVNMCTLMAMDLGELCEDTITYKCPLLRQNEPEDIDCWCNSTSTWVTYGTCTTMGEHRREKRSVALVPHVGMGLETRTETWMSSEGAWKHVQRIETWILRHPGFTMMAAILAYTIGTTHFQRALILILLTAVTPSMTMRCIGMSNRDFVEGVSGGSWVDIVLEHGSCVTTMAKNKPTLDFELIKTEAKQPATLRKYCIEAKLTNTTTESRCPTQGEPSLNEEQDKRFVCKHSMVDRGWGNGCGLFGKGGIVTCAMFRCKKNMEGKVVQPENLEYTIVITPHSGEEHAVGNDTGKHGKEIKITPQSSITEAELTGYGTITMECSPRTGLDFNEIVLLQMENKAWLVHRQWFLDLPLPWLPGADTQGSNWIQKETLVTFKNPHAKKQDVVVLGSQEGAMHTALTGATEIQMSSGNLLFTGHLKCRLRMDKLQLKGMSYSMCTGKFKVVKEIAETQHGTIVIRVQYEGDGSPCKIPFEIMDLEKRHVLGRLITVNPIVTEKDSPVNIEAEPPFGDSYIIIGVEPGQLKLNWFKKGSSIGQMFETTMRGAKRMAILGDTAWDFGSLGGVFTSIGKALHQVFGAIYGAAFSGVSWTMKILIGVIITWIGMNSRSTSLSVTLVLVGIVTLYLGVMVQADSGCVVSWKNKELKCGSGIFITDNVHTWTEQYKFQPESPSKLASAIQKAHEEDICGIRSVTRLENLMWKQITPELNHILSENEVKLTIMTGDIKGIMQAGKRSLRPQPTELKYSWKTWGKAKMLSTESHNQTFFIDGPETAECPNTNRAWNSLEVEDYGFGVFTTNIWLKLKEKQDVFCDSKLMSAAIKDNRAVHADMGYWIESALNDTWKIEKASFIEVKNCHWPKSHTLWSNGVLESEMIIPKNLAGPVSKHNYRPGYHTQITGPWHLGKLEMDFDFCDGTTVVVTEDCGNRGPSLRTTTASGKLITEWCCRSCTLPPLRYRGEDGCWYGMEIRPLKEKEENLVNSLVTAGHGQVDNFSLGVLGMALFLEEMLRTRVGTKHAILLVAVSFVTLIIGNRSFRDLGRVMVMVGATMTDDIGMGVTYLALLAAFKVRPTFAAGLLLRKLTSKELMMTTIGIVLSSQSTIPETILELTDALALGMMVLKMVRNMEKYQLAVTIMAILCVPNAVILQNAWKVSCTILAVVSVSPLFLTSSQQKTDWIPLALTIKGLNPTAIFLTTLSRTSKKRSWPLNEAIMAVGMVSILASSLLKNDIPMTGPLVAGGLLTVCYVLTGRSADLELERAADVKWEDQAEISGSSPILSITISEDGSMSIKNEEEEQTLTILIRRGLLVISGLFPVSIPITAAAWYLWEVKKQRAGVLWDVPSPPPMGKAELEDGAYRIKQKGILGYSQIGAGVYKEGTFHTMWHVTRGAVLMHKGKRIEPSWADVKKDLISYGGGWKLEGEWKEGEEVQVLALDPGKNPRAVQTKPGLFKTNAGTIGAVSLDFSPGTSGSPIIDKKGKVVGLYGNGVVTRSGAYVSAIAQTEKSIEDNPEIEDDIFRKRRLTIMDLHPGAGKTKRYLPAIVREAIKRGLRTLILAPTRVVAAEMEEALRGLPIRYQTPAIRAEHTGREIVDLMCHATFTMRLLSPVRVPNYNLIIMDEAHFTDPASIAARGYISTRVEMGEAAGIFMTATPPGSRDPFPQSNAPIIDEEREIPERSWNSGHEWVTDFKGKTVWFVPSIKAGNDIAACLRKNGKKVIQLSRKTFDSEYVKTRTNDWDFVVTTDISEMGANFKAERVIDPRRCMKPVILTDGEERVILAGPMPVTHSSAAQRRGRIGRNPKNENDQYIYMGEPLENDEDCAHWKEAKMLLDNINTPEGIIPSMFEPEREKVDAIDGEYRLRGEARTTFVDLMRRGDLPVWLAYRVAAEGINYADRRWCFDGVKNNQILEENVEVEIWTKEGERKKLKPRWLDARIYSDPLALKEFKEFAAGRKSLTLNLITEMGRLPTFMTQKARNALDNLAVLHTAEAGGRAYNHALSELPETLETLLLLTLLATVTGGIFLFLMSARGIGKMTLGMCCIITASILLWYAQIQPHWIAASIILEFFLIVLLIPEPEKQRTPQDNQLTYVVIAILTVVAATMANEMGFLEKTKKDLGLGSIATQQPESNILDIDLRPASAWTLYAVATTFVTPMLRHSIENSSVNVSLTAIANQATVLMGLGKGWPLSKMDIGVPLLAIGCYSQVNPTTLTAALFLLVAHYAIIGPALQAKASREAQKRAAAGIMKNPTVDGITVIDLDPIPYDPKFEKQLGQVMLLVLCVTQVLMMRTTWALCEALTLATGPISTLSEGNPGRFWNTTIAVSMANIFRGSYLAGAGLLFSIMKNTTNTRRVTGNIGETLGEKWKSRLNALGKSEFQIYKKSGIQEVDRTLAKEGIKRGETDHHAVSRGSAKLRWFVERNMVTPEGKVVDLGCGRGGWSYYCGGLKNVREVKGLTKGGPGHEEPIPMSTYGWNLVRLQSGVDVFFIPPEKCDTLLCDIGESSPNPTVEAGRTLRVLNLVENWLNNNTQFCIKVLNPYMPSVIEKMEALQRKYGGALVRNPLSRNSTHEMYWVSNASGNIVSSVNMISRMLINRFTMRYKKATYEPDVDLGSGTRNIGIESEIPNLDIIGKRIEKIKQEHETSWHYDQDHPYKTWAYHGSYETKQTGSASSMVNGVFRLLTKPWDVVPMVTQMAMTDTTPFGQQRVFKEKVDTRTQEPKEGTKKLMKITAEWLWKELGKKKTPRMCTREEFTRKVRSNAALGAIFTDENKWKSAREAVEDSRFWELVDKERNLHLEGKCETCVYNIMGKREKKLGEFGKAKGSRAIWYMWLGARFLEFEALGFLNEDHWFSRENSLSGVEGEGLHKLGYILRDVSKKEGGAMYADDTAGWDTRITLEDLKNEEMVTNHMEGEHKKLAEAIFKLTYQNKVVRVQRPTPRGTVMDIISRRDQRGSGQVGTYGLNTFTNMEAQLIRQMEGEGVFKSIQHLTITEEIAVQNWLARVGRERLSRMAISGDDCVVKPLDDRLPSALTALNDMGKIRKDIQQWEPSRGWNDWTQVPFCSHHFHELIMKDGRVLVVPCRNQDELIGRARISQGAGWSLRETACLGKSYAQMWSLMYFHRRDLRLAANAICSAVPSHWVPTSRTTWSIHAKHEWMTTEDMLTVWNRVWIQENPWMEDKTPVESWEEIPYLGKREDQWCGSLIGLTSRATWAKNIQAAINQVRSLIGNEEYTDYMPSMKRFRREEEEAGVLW

Compound	inhibition	inhibition [1]
CC(C)CC(=O)Nc1ccc(C(=O)COC(=O)C2CCC2)cc1	-0.65% (inactive)	
O=C1C2C3C=CC(C4CC34)C2C(=O)N1Cc1ccco1 (stereo not given)	-2.18% (inactive)	
CSCCC(NS(=O)(=O)c1ccc(F)cc1)C(=O)NCc1ccc(S(N)(=O)=O)cc1 (stereo not given)	3.04% (inactive)	
C=CCn1c(SCC(=O)NC2CCCC2)nnc1-c1ccncc1	-3.89% (inactive)	
Cc1ccc(NC2=C/C(=N/S(=O)(=O)c3cccs3)c3ccccc3C2=O)cc1	1.1% (inactive)	
CCc1ccc(S(=O)(=O)Nc2ccccn2)cc1	-5.27% (inactive)	-6.09%
Cc1ccc(S(=O)(=O)Nc2ccc3ncccc3c2[N+](=O)[O-])cc1	-1.93% (inactive)	
Cc1cc(C)c(S(=O)(=O)/N=C2\C=C(NS(=O)(=O)c3ccccc3)C(=O)c3ccccc32)c(C)c1	25.3% (inactive)	
Cc1ccc(S(=O)(=O)Nc2ccc3cc([N+](=O)[O-])ccc3c2[N+](=O)[O-])cc1	-2.33% (inactive)	
Cc1ccccc1NC1=C/C(=N\S(=O)(=O)c2cccs2)c2ccccc2C1=O	63.2% (inactive)	
CCc1ccc(S(=O)(=O)/N=C2\C=C(Nc3ccc(O)cc3)C(=O)c3ccccc32)cc1	8.96% (inactive)	
Cc1ccc(Nc2nnc(SC(C)C(=O)NCC3CCCO3)s2)cc1C (stereo not given)	4.44% (inactive)	
CCc1ccc(N(C(=O)C(F)(F)F)C(C(=O)NC2CCCCC2)c2ccncc2)cc1 (stereo not given)	0.69% (inactive)	
Cc1n[nH]c(C)c1CCCCOc1ccccc1[N+](=O)[O-]	-3.29% (inactive)	-1.21%
CSc1nnc(C)c(=O)n1COC(=O)COc1ccccc1F	9.2% (inactive)	
COc1ccc(CCn2c(C)c(C(C)=O)c3cc(OC(=O)c4ccco4)ccc32)cc1OC	-1.6% (inactive)	
COc1ccccc1-n1c(CNC(=O)c2ccc(S(=O)(=O)N3CCOCC3)cc2)n[nH]c1=S	-4.46% (inactive)	
C=C(C)CN1C(=O)c2ccccc2C1=O	2.04% (inactive)	
CC(=O)N1N=C(c2ccc(C)o2)CC1c1ccc(Br)cc1 (stereo not given)	-4.86% (inactive)	

Compound	inhibition	inhibition [1]
COc1cc2c(cc1OC)C(COc1cccc(C(F)(F)F)c1)NCC2 (stereo not given)	6.97% (inactive)	
CCCCOc1ccc(C(=O)NCC(=O)NC2CC2)cc1	1.44% (inactive)	
CCOC(=O)c1nc[nH]c1C	-4.86% (inactive)	
COc1ccc(S(=O)(=O)/N=C2\C=C(Nc3ccc(O)cc3)C(=O)c3ccccc32)cc1	10.3% (inactive)	
Cc1ccc(S(=O)(=O)Nc2ccccc2C(N)=O)cc1	-8.11% (inactive)	-8.21%
CC(C)c1ccc(-c2csc3nc[nH]c(=O)c23)cc1	-4.66% (inactive)	
CN1C/C(=N\S(=O)(=O)c2ccccc2)N(C)C1=O	-4.44% (inactive)	
Cc1ccc(NC2=C/C(=N\S(=O)(=O)c3cccs3)c3ccccc3C2=O)c(C)c1	12.8% (inactive)	
Cc1ccc(S(=O)(=O)Nc2ccccc2-c2ccccc2)cc1	-9.37% (inactive)	
Cc1ccc(S(=O)(=O)/N=C2\C=C(NS(=O)(=O)c3ccccc3)C(=O)c3ccccc32)c(C)c1	13.1% (inactive)	
CC(=O)OC1(C)C=Cc2ccccc2C1=NS(=O)(=O)c1ccccc1 (stereo not given)	4% (inactive)	
O=[N+]([O-])c1cc(C(F)(F)F)ccc1-n1nnc2ccccc21	1.31% (inactive)	
Cc1cc2cc(CNC(=O)Nc3cccc(Cl)c3)ccc2n1C	22.2% (inactive)	
COCCNc1nnc(SCC(=O)NC(=O)c2ccc(Cl)cc2)s1	2.89% (inactive)	
COc1ccc(OC)c(NC(=O)c2cccc(N3C(=O)C4C5CCC(C5)C4C3=O)c2)c1 (stereo not given)	-6.74% (inactive)	
CCOC(=O)CCC(NC(=O)CCC(=O)NC(CCC(=O)OCC)C(=O)OCC)C(=O)OCC (stereo not given)	-7.26% (inactive)	
O=C(CNC(=O)c1ccccc1F)NCCN1C(=O)S/C(=C\c2ccc3c(c2)OCO3)C1=O	-1.45% (inactive)	
O=C(c1ccc(CS(=O)c2ccc(F)cc2)o1)N1CCN(C2CCCCC2)CC1 (stereo not given)	-10.8% (inactive)	
Cc1[nH]c(=O)[nH]c(=O)c1CSc1nnc([C@@H](NC(=O)OC(C)(C)C)C(C)C)o1	0.56% (inactive)	

Compound	inhibition	inhibition [1]
C/C(=N\NS(=O)(=O)c1ccc(C(C)(C)C)cc1)c1ccccc1	-0.98% (inactive)	
CC(C)(C)c1ccc(S(=O)(=O)Nc2ccccn2)cc1	2.21% (inactive)	
COC(=O)C(C(C)=O)C1=C/C(=N\S(=O)(=O)c2ccc(C)cc2)c2ccccc2C1=O (stereo not given)	-8.06% (inactive)	
Cc1ccc(S(=O)(=O)/N=C2\C=C(Nc3ccc(O)cc3)C(=O)c3ccccc32)cc1	-0.74% (inactive)	
O=C(CCN1C(=O)C2CC=CCC2C1=O)Nc1cccc(S(=O)(=O)N2CCCCC2)c1 (stereo not given)	0% (inactive)	
NC(=O)CSc1nnc(-c2cccs2)n1-c1ccccc1	-6.45% (inactive)	
COCCN(C(=O)COC(=O)CCSc1ccc(F)cc1)c1c(N)n(Cc2ccccc2)c(=O)[nH]c1=O	-5.13% (inactive)	
COC(=O)C1(C(=O)OC)C(C(=O)c2ccccc2)C1c1ccccc1 (stereo not given)	5.57% (inactive)	
COc1cc(SC)ccc1C(=O)Nc1cccc(S(=O)(=O)NC2=NCCCCC2)c1	-1.45% (inactive)	
CCCNC(=O)c1ccc2nc(-c3ccccc3)c(-c3ccccc3)nc2c1	-0.8% (inactive)	
O=C(Nc1cccc(C(F)(F)F)c1)c1ccc2nc(-c3ccco3)c(-c3ccco3)nc2c1	21.6% (inactive)	
COc1ccc2nc3c(nc2c1)CCCC3	-8.49% (inactive)	
O=C(Nc1ccc(N2CCOCC2)cc1)c1ccc2nc(-c3ccco3)c(-c3ccco3)nc2c1	3.24% (inactive)	
COc1ccc2nc3ccccc3nc2c1	18.8% (inactive)	
O=C(Nc1ccc(N2CCOCC2)cc1)Nc1ccc2nc(-c3ccco3)c(-c3ccco3)nc2c1	13.6% (inactive)	
CCc1nc2ccc(C(=O)NCCc3ccco3)cc2nc1CC	-11.5% (inactive)	
COCCNC(=O)Nc1ccc2nc(-c3cccs3)c(-c3cccs3)nc2c1	-17.7% (inactive)	
Cc1ccccc1NC(=O)Cc1cccs1	-7.91% (inactive)	-5.49%

Reference: PubChem BioAssay AID588689 (Southern Research Specialized Biocontainment Screening …, 2011)
